Screening results: PubChem, several laboratories
Compounds with a hit are over-represented: about 0.73% of the library has one in this group of screens.
TcdB inh = blocks C. difficile toxin B glycohydrolase activity | 0.24% of 350,000 active | TcdB glycohydrolase enzymatic assay, plate reader | inhibition, % at 9.99 µM | P18177; in the data active means inhibition above about 10%
Yp Topo-I inh = inhibitors of Yersinia pestis topoisomerase I | Y. pestis Topo-I cleavage product accumulation, plate reader | activity, % at 10 µM | 0.064% of 360,000 active | AID 504884; in the data active means activity above about 50%, passing the limit was not always enough
Mtb BioA inh = blocks M. tuberculosis BioA enzyme activity; purified M. tuberculosis BioA enzyme, plate reader; inhibition, % at 9.99 µM; 0.096% of 360,000 active; AID 602481; in the data active means inhibition above about 40%
BH1578 lux ind = quorum light induction in luxS cqsA deficient V. cholerae | 0.16% of 350,000 active | activation, % at 18.7 µM | V. cholerae BH1578 lux reporter, luminescence, 6 h | AID 588436; in the data active means activation mostly above about 9.7%, no sharp cut-off
DUSP3 inh = blocks human VHR1 dual specificity phosphatase. P51452. recombinant VHR phosphatase, pNPP absorbance. inhibition, % at 13.3 µM. 0.52% of 290,000 active; in the data active means inhibition above about 50%
* = called active by the depositor; i = inactive; . = no result given.

SMILES | TcdB inh | Yp Topo-I inh | Mtb BioA inh | BH1578 lux ind | DUSP3 inh
Cc1cc2cc(CNC(=O)CC(C)C)ccc2n1C | . | 1 | . | -16 | 55*
CS(=O)(=O)Nc1ccc2c(c1)[C@H]1C[C@H](CC(=O)NC3CCCCC3)O[C@@H](CO)[C@H]1O2 | 0 | . | -3 | . | .
CN(CCc1cnn(C)c1)Cc1cn(C)nc1-c1ccc2c(c1)OCCO2 | 0 | 1 | . | 0 | 52*
N#C[C@@H]1[C@@H](c2ccccc2-c2cccc(F)c2)[C@H](CO)N1C(=O)C1CCCCC1 | 0 | . | . | . | .
CN1CCN(C(=O)C[C@H]2CC[C@@H]3[C@H](COC[C@H](O)CN3C(=O)C3CCOCC3)O2)CC1 | -7 | . | -1 | . | .
O=C(C[C@H]1C[C@@H]2c3cc(NC(=O)Nc4ccccc4)ccc3O[C@@H]2[C@@H](CO)O1)NCc1cccc(F)c1 | 0 | . | 1 | . | .
CC(C)NC(=O)N(C)C[C@@H]1Oc2ncc(-c3ccc(C(=O)N(C)C)cc3)cc2C(=O)N([C@H](C)CO)C[C@@H]1C | -1 | . | 2 | . | .
O=C(Nc1ccc2c(c1)OCO2)N1CCN(c2ccc(F)cc2)CC1 | 0 | 1 | . | -1 | 57*
CCOC(=O)C1CCN(c2c(Nc3ccc4c(c3)OCCO4)c(=O)c2=O)CC1 | -20 | -6 | 8 | 0 | 47
COc1ccccc1N1CCN(C(=O)c2nn(C)c3c2CS(=O)(=O)c2ccccc2-3)CC1 | 1 | 16 | -1 | 1 | 50*
Cc1nc(NCCCn2ccnc2)c2oc3ccccc3c2n1 | . | -1 | 10 | -3 | -8
COc1ccc(CNC(=O)c2cc3c(s2)CN(Cc2ccccc2)C3)cc1 | 10* | -4 | . | i | -3
CO[C@H]1CN(C)C(=O)c2cc(NC(=O)Nc3cc(F)ccc3F)ccc2OC[C@H](C)N(C(=O)c2cnccn2)C[C@@H]1C | 0 | . | 1 | . | .
O=C(CC1CC1)N1CC(=O)N2[C@H](CO)[C@@H](c3ccc(C#Cc4ccccc4)cc3)[C@@H]2C1 | 0 | . | . | . | .
C[C@@H]1CN([C@H](C)CO)C(=O)c2cc(NC(=O)Nc3ccc(C(F)(F)F)cc3)ccc2O[C@@H](C)CCCCO[C@@H]1CN(C)S(=O)(=O)c1ccc(F)cc1 | 1 | . | 0 | . | .
CNC(=O)C[C@H]1CC[C@@H]2[C@H](COc3ccc(NC(=O)c4ccc(F)c(F)c4)cc3C(=O)N2C)O1 | -9 | . | 29 | . | .
O=C(NCc1ccco1)c1ccc(Cl)c(S(=O)(=O)N2CCc3ccccc32)c1 | 1 | 25 | . | 0 | 56*
Cc1ccc(-c2cnc3c(c2)C(=O)N([C@H](C)CO)C[C@@H](C)[C@@H](CN(C)CC2CCCC2)O3)cc1 | 0 | . | -1 | . | .
O=C1Nc2cc(C(=O)NCC3CCCO3)ccc2S/C1=C/c1ccccc1F (stereo not drawn) | 2 | -3 | -1 | 0 | 54*
C[C@@H]1CCCCO[C@@H](CN(C)S(=O)(=O)c2cccs2)[C@@H](C)CN([C@H](C)CO)C(=O)c2cc(NC(=O)Nc3ccccc3)ccc2O1 | 0 | . | 1 | . | .
C[C@H]1CN([C@@H](C)CO)C(=O)c2cccc(NS(=O)(=O)c3cccs3)c2O[C@@H]1CN(C)Cc1ccc(C(=O)Nc2ccccc2N)cc1 | 0 | . | . | . | .
O=C(NCc1cccnc1)Nc1ccc(Br)cc1 | 1 | 7 | 1 | 1 | 53*
CC1(C)Cc2nc(N3CCCC3)c(C#N)cc2CO1 | 4 | 2 | . | . | 12
COc1cccc(NC(=O)c2cccnc2)c1 | . | 5 | 17 | 0 | 15
COc1ccc(SC[C@H](C)CN2CC[C@H](NC(=O)OCc3ccccc3)CCC2=O)cc1 | 10* | 17 | -1 | -1 | .
SMILES | TcdB inh | Yp Topo-I inh | Mtb BioA inh | BH1578 lux ind | DUSP3 inh
COc1ccc(NC2CCCN(C(=O)CN3CCOC3=O)C2)cc1OC (stereo not drawn) | 12* | -1 | 1 | 3 | 2
Cn1c(Cc2cccs2)nnc1SCC(=O)Nc1ccccc1F | 0 | -2 | . | -3 | .
O=S(=O)(Nc1ccc(O)cc1)c1cccc2cccnc12 | 11* | 3 | -1 | 0 | -4
CC(=O)Nc1cc(-c2ccc(F)cc2)[nH]n1 | 11* | 0 | . | 0 | 8
CCOc1cccc(OCC)c2c(C)[n+](CC3CCCO3)c(C)c1-2 (stereo not drawn) | . | -6 | -4 | i | 52*
COc1cc(/C=C(\C#N)C(=O)Nc2ccc3c(c2)OCCO3)ccc1O | 15* | -12 | . | i | -11
COc1cc(/C=N/Nc2ccccn2)ccc1O | 16* | -1 | . | 7 | 9
COc1ccc(C)cc1NC(=O)C(OC(=O)C1=NNC(=O)CC1)c1ccccc1 (stereo not drawn) | 13* | 2 | -3 | i | .
CN1C(=O)c2cc(NC(=O)c3ccccc3F)ccc2OC[C@@H]2O[C@H](CC(=O)NCc3ccc4c(c3)OCO4)CC[C@H]21 | 1 | . | -1 | . | .
Cc1cc(C(=O)CSc2nc(N)cc(N)n2)c(C)n1CC1CCCO1 (stereo not drawn) | 0 | 7 | 4 | i | .
CCCCCCCCN1[C@@H](CC(=O)O)c2cc(C(F)(F)F)ccc2S1(=O)=O | 0 | 15 | 1 | i | .
